In all, about 5,500 compounds went through this assay and about 2,000 (36%) were called active. Roughly 18% stayed inconclusive and do not appear here. Rule as the data show it: active = normalized growth mostly below about 0.91 (no sharp cut-off); inconclusive = no clear call, values can overlap the other calls; inactive = mostly above about 0.92. The list shows a part of the results.
Test: chemical genetic growth profiling, strain panel (AID 1159580);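 also: tested at 20 µM; growth read once vehicle control cultures reached saturation at 30 °C; 1 = growth at the plate median or of vehicle wells; lower values mean less growth of the strain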
Conditions: S. cerevisiae deletion strains, growth OD

Measured: normalized growth

COC(=O)/C(C)=C\CC12OC(C)(C)C3CC(C=C4C(=O)c5c(O)c6c(c(CCC(C)(C)Cl)c5OC431)OC1(C)CCC(=C(C)C)C6C1)C2=O (stereo unspecified)
inactive: locus YBR021W, strain FUR4, hits give low values 0.981 | locus YBR229C, strain ROT2, hits give low values 1.02 | locus YCL029C, strain bik1, hits give low values 0.997 | locus YDL035C, strain GPR1, hits give low values 1.01 | locus YDL074C, strain BRE1, hits give low values 0.994 | locus YDL101C, strain DUN1, hits give low values 0.999 | locus YDL134C, strain PPH21, hits give low values 0.976 | locus YDL185W, strain tfp1, hits give low values 1.01 | locus YDL192W, strain arf1, hits give low values 0.985 | locus YDR101C, strain arx1, hits give low values 0.992 | locus YDR150W, strain NUM1, hits give low values 1.02 | locus YDR162C, strain NBP2, hits give low values 1.01 | locus YDR318W, strain mcm21, hits give low values 0.985 | locus YDR388W, hits give low values 1.01 | locus YDR502C, strain sam2, hits give low values 0.961 | locus YER110C, hits give low values 1.02 | locus YER155C, strain BEM2, hits give low values 1.01 | locus YER167W, strain BCK2, hits give low values 1.01 | locus YGL078C, strain dbp3, hits give low values 0.994 | locus YGL086W, strain mad1, hits give low values 0.962 | locus YGL248W, strain PDE1, hits give low values 0.98 | locus YGR135W, strain pre9, hits give low values 0.982 | locus YGR252W, strain gcn5, hits give low values 0.919 | locus YHR030C, strain SLT2, hits give low values 1.02 | locus YHR079C, strain IRE1 (second series), hits give low values 1 | locus YHR094C, strain hxt1, hits give low values 1 | locus YHR129C, strain ARP1, hits give low values 1.01 | locus YHR200W, strain rpn10, hits give low values 0.984 | locus YIL066C, strain RNR3, hits give low values 1.01 | locus YIL073C, strain SPO22, hits give low values 0.987 | locus YIL125W, strain kgd1, hits give low values 0.985 | locus YIR030C, strain dcg1, hits give low values 1.01 | locus YJL095W, strain BCK1, hits give low values 0.959 | locus YJL134W, strain LCB3, hits give low values 1.03 | locus YJL168C, strain set2, hits give low values 1.01 | locus YJL187C, strain SWE1 (second series), hits give low values 0.986 | locus YJR043C, strain POL32, hits give low values 1.02 | locus YKL009W, strain mrt4, hits give low values 0.979 | locus YKL068W, hits give low values 0.999 | locus YKL085W, strain MDH1 (second series), hits give low values 0.997 | locus YKL085W, strain MDH1, hits give low values 0.997 | locus YKR001C, strain vps1, hits give low values 0.952 | locus YLR039C, strain RIC1, hits give low values 0.957 | locus YLR058C, strain SHM2, hits give low values 1 | locus YLR102C, strain apc9, hits give low values 1.01 | locus YLR262C, strain YPT6, hits give low values 0.946 | locus YLR268W, strain sec22, hits give low values 0.975 | locus YLR330W, strain CHS5, hits give low values 1.01 | locus YLR342W, strain FKS1 (second series), hits give low values 0.957 | locus YLR371W, strain rom2, hits give low values 1.02 | locus YML016C, strain PPZ1, hits give low values 1.01 | locus YML032C, strain rad52, hits give low values 0.988 | locus YML124C, strain tub3, hits give low values 1.02 | locus YMR078C, strain ctf18, hits give low values 1 | locus YMR223W, strain ubp8, hits give low values 0.985 | locus YMR307W, strain GAS1, hits give low values 0.955 | locus YNL067W, strain RPL9B, hits give low values 1.02 | locus YNL128W, strain TEP1, hits give low values 1.04 | locus YNL153C, strain GIM3, hits give low values 1 | locus YNL233W, strain BNI4, hits give low values 0.993 | locus YNL250W, strain rad50, hits give low values 1.01 | locus YNL271C, strain bni1, hits give low values 1.01 | locus YNL298W, strain CLA4, hits give low values 1.01 | locus YNL307C, strain MCK1, hits give low values 0.981 | locus YNL322C, strain KRE1, hits give low values 1.03 | locus YNR052C, strain pop2, hits give low values 0.989 | locus YOL006C, strain TOP1, hits give low values 1.06 | locus YOL012C, strain htz1 0.7 | locus YOL147C, strain pex11, hits give low values 1 | locus YOR061W, strain CKA2, hits give low values 0.999 | locus YOR069W, strain VPS5, hits give low values 1.02 | locus YOR136W, strain idh2, hits give low values 0.987 | locus YOR144C, strain elg1, hits give low values 1 | locus YOR184W, strain ser1, hits give low values 0.977 | locus YOR316C, strain cot1, hits give low values 0.999 | locus YPR119W, strain clb2, hits give low values 1.01 | locus YPR141C, strain kar3, hits give low values 1.02 | locus YPR163C, strain tif3, hits give low values 1 | locus YPR167C, strain met16, hits give low values 0.982 | strain wtn01, hits give low values 0.969
active: locus YLR418C, strain cdc73, hits give low values 0.834

Reference: PubChem BioAssay AID1159580 (chemical genetic matrix, 2015)
